Only some compounds are listed: those with a hit (about 3.2% of all), similar ones and a draw of the others.
15-hLO-2 inh = inhibitors of human 15-lipoxygenase 2 (ALOX15B). purified 15hLO-2, xylenol orange hydroperoxide absorbance. 110,000 compounds, 0.56% hits. Potency, µM (top dose mostly 57.1 µM), most hits filed as inhibitors. O15296; also: nearly all actives have a fitted effect of over 60% in size
Target sequence (O15296 whole entry, looked up): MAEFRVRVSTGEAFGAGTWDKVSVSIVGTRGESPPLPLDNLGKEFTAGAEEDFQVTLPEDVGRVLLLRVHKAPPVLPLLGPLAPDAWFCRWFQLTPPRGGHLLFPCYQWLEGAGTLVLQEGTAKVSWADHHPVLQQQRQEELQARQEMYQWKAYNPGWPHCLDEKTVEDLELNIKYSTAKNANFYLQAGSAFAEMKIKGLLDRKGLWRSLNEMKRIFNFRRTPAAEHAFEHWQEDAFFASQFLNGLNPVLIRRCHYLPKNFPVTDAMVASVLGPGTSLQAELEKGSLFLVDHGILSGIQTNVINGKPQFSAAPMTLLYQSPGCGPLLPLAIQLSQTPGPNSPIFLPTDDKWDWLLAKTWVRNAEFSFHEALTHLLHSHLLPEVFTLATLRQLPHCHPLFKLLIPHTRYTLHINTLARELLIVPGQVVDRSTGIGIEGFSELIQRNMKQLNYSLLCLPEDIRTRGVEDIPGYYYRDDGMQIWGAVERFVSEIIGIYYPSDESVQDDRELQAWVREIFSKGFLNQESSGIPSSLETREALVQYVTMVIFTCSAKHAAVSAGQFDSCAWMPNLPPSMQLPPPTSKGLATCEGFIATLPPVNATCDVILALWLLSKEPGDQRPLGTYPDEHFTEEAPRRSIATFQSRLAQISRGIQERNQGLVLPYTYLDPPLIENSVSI
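Purified human 15hLO-2 (50 nM final) preincubated with compounds 15 min at room temperature in 25 mM Hepes pH 7.5, 0.01% Triton X-100, then 45 uM arachidonic acid added for 90 min; hydroperoxide detected via ferrous/xylenol orange, 573/405 nm absorbance ratio.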
CRE Fsk mod = CRE-bla signaling modulation under forskolin stimulation; 71,000 compounds, 2.5% hits; CHO CRE-bla reporter (cAMP response element driving beta-lactamase), forskolin EC10, beta-lactamase ratio; Potency, µM (highest dose often 38.2 µM), hits mostly activators; active = well fitted activation curve with a large enough effect in the signal ratio, with a control signal flat, not every such curve was filed as active; inconclusive = small, poorly fitted or top-dose-only effect, or effect the other way, or a change in a side signal; the % refers to the signal ratio
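Titrated compounds plus EC10 NKH 477 on CHO CRE-bla cells, 3 h, 37 °C. CCF4, 2 h RT. Ratio 460/530 nm → AC50.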
15-hLO inh = blocks human 15-lipoxygenase activity | Potency, µM (highest dose often 57.1 µM), hits mostly inhibitors | P16050 | purified 15hLO-1, xylenol orange hydroperoxide absorbance | 74,000 compounds, 1.4% hits; also: nearly all actives have a fitted effect of over 55% in size
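Inhibition is scored from a chromogenic endpoint. After 15 min enzyme-compound contact, arachidonic acid (50 uM final) reacts 6 min with 40 nM 15hLO-1 at room temperature, then Fe-XO reagent is added for 30 min and absorbance ratio recorded.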
ERK AVP inh = blocks ERK signaling stimulated by vasopressin. Potency, µM (series often up to 57.5 µM), usual class: inhibitors. AID 995. 72,000 compounds, 0.99% hits. HEK293-V1b, vasopressin-stimulated pERK AlphaScreen; also: nearly all actives have a fitted effect of over 55% in size
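Phosphorylated ERK1/2 detected via AlphaScreen bead proximity in lysates of V1b-expressing HEK293 cells given 25 nM vasopressin for 5 min after 30 min compound exposure (37 °C). AC50 from Hill equation; basal DMSO 0%, vasopressin 100%.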
Large screens that a line does not name were inactive. Unless noted, calls follow the shape of the dose curve; as a rule, active = well fitted inhibition curve with a large enough effect; inconclusive = small, poorly fitted or top-dose-only effect; inactive = no such curve, though single readings can be large or run the other way.

CCCCCCCCC/C=C/CC1CC(=O)OC1=O (configuration not stated)	none
C=CCSc1nc2c(c(=O)[nH]c(=O)n2C)n1C(C)C	CRE Fsk mod 10µM
O=C1C=CC(=O)C2=C1C1c3ccccc3C2c2ccccc21	15-hLO-2 inh 2µM, 15-hLO inh 0.79µM (no result: CRE Fsk mod)
CO[C@@H]1/C=C\O[C@@]2(C)Oc3c(C)c(O)c4c(c3C2=O)C(=N[C@H]2CC[C@H](O)O[C@@H]2C)C=C(NC(=O)/C(C)=C\C(=O)[C@@H]2C[C@@H]2[C@@H](O)[C@H](C)[C@@H](O)[C@H](C)[C@H](OC(C)=O)[C@@H]1C)C4=O	15-hLO inh 2µM
Cc1ccc(OCC(=O)Nc2ccc(N3CCCC3)cc2)cc1C	CRE Fsk mod inconclusive, 15-hLO inh 5µM, ERK AVP inh inconclusive
CCOC(=O)c1sc(NC(=O)CSc2n[nH]c(-c3ccccc3)n2)c(C#N)c1C	15-hLO inh 13µM, ERK AVP inh inconclusive
CCOC(=O)C1CCCN(c2ncnc3c2oc2ccccc23)C1 (configuration not stated)	ERK AVP inh 25.1µM
N#CC1=C(N)OC(c2ccccc2)=C(C#N)C1c1ccc2c(c1)OCO2 (configuration not stated)	CRE Fsk mod inconclusive, 15-hLO inh 31.6µM
Cn1cccc1C1NC(=O)c2c(sc3c2CCC(C(C)(C)C)C3)N1 (configuration not stated)	15-hLO inh inconclusive
O=C(c1ccc(Cc2nc3ccccc3[nH]2)cc1)N1CCOCC1	none (no result: 15-hLO-2 inh, CRE Fsk mod, ERK AVP inh)
CCCCNC(=O)c1cc2c(=O)n3cccc(C)c3nc2n(Cc2ccccc2)c1=N	CRE Fsk mod 2.5µM
CCCn1c(=N)c(C(=O)NCC2CCCO2)cc2c(=O)n3cccc(C)c3nc21 (configuration not stated)	CRE Fsk mod 13µM
c1nc(N2CCCCCC2)c2[nH]cnc2n1	none (no result: ERK AVP inh)
NC12CCc3c(no[n+]3[O-])C1(O)CC(c1ccccc1)=[N+]2[O-] (configuration not stated)	none (no result: CRE Fsk mod, 15-hLO inh, ERK AVP inh)
Cc1nnc(SCCC(=O)Nc2nc(-c3ccccc3)ns2)s1	15-hLO inh inconclusive, ERK AVP inh 32µM
CCCCOCCOCCSC#N	none
COc1ccc(C(=O)Nc2ccc(N3CCCC3)cc2)cc1	none (no result: CRE Fsk mod, 15-hLO inh, ERK AVP inh)
CCNC(=O)CSc1nnc(-c2cccc(S(=O)(=O)N(CC)CC)c2)n1CCc1ccccc1	none (no result: CRE Fsk mod, 15-hLO inh, ERK AVP inh)
N=C(c1ccc2ccccc2c1)c1ccccc1Cc1ccccc1	none
O[C@@H](c1ccccc1)C1CCN(CCc2ccccc2)CC1	none
NCC1OC(OC2C(N)CC(N)[C@@H](O)[C@@H]2OC2O[C@H](CO)[C@@H](O[C@@H]3OC(CN)C(O)C(O)C3N)C2O)C(N)C(O)C1O (some centres not stated)	none (no result: CRE Fsk mod)
CCOC(=O)c1ccc(-n2c(=S)sc3c(=O)[nH]c(C)nc32)cc1	CRE Fsk mod inconclusive, 15-hLO inh 10µM
CN=C(NC#N)NCCSC[C@H]1N=CN=C1C	none
Cc1cc(C)c2[nH]c(=O)c(CN(CC3CCCO3)S(=O)(=O)c3ccc4c(c3)OCCO4)cc2c1 (configuration not stated)	ERK AVP inh inconclusive
Cc1cccc2cc(CN(CC3CCCO3)C(=O)c3cccnc3)c3nnnn3c12 (configuration not stated)	CRE Fsk mod 4µM
Clc1ccc(CSc2ncnc3c2ncn3[C@@H]2CCCCO2)cc1	none
COC(=O)c1cnn2c(C)c(Cc3cccc(F)c3)c(C)nc12	CRE Fsk mod 13µM, ERK AVP inh inconclusive (no result: 15-hLO-2 inh)
c1nc(N2CCCC2)c2[nH]cnc2n1	ERK AVP inh 32µM (no result: 15-hLO-2 inh)
O=C(Nc1nc(-c2ccccc2)cs1)c1cccs1	15-hLO inh 13µM, ERK AVP inh 16µM
O=C(CSc1nc(Nc2ccccc2)nc(N2CCOCC2)n1)N1CCc2ccccc21	CRE Fsk mod 4µM
Cc1cccn2c(=O)c3cc(C(=O)NCCc4ccccc4)c(=N)n(CCCn4ccnc4)c3nc12	none (no result: CRE Fsk mod, 15-hLO inh, ERK AVP inh)
COc1cc(NC(=O)c2ccco2)c(OC)cc1NC(=O)c1cc(OC)c(OC)c(OC)c1	CRE Fsk mod 4µM
Cn1c(-c2ccc3c(c2)OCO3)cnc1NCc1cccc(Cl)c1	CRE Fsk mod inconclusive, 15-hLO inh 20µM, ERK AVP inh inconclusive
CN(C)c1ncc2nc(-c3ccc(Cl)cc3)c(=O)n(C[C@H]3CCCO3)c2n1	CRE Fsk mod 4µM
CC(C)C(=O)Nc1ccc(NC(=O)c2cc3ccccc3o2)cc1	none
Brc1cccc(-c2nnc(-c3ccccc3)o2)c1	none
C=CCn1c2ccccc2c2nnc(SCCCn3c(=O)[nH]c4ccccc43)nc21	CRE Fsk mod 1.3µM, 15-hLO inh 16µM, ERK AVP inh 13µM
CSc1nnc2n(-c3ccccc3)c(=O)c3c4c(sc3n12)CCC4	CRE Fsk mod 2.5µM, 15-hLO inh 2.5µM
CN1CCN(C(=O)c2ccc(-n3c(=O)c(=O)[nH]c4ccccc43)cc2)CC1	none (no result: 15-hLO-2 inh, CRE Fsk mod, ERK AVP inh)
OCC1OC(c2ccccc2)C=CC1Oc1ccc(C2CCCC2)cc1 (configuration not stated)	none (no result: 15-hLO-2 inh, CRE Fsk mod)
Cc1c(N=CC=Nc2c(C)n(C)n(-c3ccccc3)c2=O)c(=O)n(-c2ccccc2)n1C	CRE Fsk mod inconclusive
CN1CCCN(C)C1c1cc([N+](=O)[O-])ccc1O	none
Oc1ccc(Nc2nc(NCC3CCCO3)c3ccccc3n2)cc1 (configuration not stated)	15-hLO inh inconclusive, ERK AVP inh 13µM
C=CCn1c(N)c(C(=O)NCCC2=CCCCC2)sc1=S	15-hLO-2 inh inconclusive, CRE Fsk mod inconclusive, 15-hLO inh 25µM
Cn1c(-c2ccc3c(c2)OCO3)cnc1NCc1ccccc1	15-hLO inh inconclusive
CCOC(=O)c1ccc(NC(=O)Nc2ccc3c(c2)OCCO3)cc1	ERK AVP inh 25µM (no result: 15-hLO-2 inh)
C=CCn1c(N)c(C(=O)OC(C)CC)c2nc3ccccc3nc21 (configuration not stated)	CRE Fsk mod 13µM
COC(=O)Nc1ccc2[nH]cc(CCNC(C)=O)c2c1	none
Cc1ccc2[nH]c3c(N4CCN(Cc5ccccc5)CC4)ncnc3c2c1	none (no result: CRE Fsk mod, 15-hLO inh, ERK AVP inh)
C=C1C(=O)[C@]23[C@H](O)[C@H]1CC[C@H]2[C@@]12COC3(O)[C@H](O)[C@@H]1C(C)(C)CC[C@@H]2O	none (no result: CRE Fsk mod, 15-hLO inh, ERK AVP inh)
CN1CCN(c2ccccc2NC(=O)c2ccc(Br)o2)CC1	ERK AVP inh 20µM
CCN1C(=O)[C@H]2[C@@H]3[C@H](O)[C@H](O)CC(=O)[C@H]3CC[C@H]2C1=O	none (no result: 15-hLO-2 inh, CRE Fsk mod)
Cc1cccc2cc(CN(Cc3ccco3)S(=O)(=O)c3ccc4c(c3)OCCO4)c(=O)[nH]c12	ERK AVP inh 10µM
Cc1nc(Nc2ccc3c(c2)OCO3)c2oc3ccccc3c2n1	none (no result: CRE Fsk mod, 15-hLO inh, ERK AVP inh)
Cc1ccc(C(=O)Nc2ccccc2N2CCN(C(=O)C(C)C)CC2)cc1	none
COc1cc(-c2nnc(SCc3ccccc3Cl)o2)cc(OC)c1OC	CRE Fsk mod 4µM
